Mtb MbtI inh – inhibitors of Mycobacterium tuberculosis siderophore enzyme MbtI; P9WFX0; purified MbtI enzyme, fluorescence intensity read-out; inhibition, % (concentration not given with the values); 0.89% of 100,000 active; AID 493033; in the data active = inhibition mostly above about 56%, no sharp cut-off; inactive = mostly below about 77%
Target sequence (P9WFX0 whole entry, looked up): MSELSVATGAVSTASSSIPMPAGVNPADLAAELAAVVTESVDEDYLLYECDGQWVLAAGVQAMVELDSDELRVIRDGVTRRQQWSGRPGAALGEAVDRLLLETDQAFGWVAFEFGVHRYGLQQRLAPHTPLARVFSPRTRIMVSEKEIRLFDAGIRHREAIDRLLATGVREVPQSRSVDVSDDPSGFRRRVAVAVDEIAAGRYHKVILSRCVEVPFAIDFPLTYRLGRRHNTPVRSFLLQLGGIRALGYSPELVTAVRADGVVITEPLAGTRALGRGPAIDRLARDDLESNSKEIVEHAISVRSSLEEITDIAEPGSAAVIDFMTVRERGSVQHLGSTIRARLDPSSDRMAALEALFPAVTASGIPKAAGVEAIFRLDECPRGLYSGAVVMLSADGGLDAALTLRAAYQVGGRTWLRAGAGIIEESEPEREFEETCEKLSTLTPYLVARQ
Polio RdRp inh – poliovirus RNA polymerase inhibition | poliovirus polymerase elongation, fluorescence polarization; hits give low values | AID 588519 | P03300 | 0.66% of 150,000 active | % elongation, % (compound at 16.7 µg/mL); in the data active = % elongation below about 90%
Mtb MenB inh – blocks the Mycobacterium tuberculosis MenB enzyme | P9WNP5 | MenB enzyme assay, absorbance read-out | inhibition, % (concentration not given with the values) | 0.43% of 100,000 active | AID 540299; in the data active = inhibition above about 21%, passing the limit was not always enough
AID504770 – E. coli YBA685 growth inhibition, screen for V. cholerae RctB inhibitors | E. coli YBA685 rctB-dependent plasmid, OD600 growth, 3 h; hits give low values | 0.27% of 130,000 active | z-score (no concentration beside the values); in the data active = z-score below about -2, passing the limit was not always enough
Active calls of the source: *; ! = not active in a repeat. This is a sample that favours compounds with a hit; in the whole collection about 1.4% have one here.

Screening c1ccc2c(c1)Nc1ccccc1S2 returned Mtb MbtI inh 9.7, Polio RdRp inh 102.0, Mtb MenB inh -20.0 and AID504770 -0.05.
`C1CCN(SN2CCCCC2)CC1` gave Polio RdRp inh 78.0*, Mtb MenB inh -66.6 and AID504770 -0.4.
`CCOC(=O)C1CCN(c2c(C(=O)c3ccc(C)cc3)cnc3ccc(F)cc23)CC1` gave Polio RdRp inh 80.0*.
`CCOC(=O)c1s/c(=N/N=C(C)C)n(C)c1C` gave Mtb MbtI inh 56.2*, Polio RdRp inh 102.0, Mtb MenB inh -15.4 and AID504770 -0.8.
Nc1ccc2nc(CCCO)[nH]c2c1 was read as Mtb MbtI inh 58.9, Polio RdRp inh 54.0*, Mtb MenB inh 28.4 and AID504770 0.75.
`C/C(=N\NC(=O)c1cc2ccccc2cc1O)c1cccnc1` gave Mtb MbtI inh -6.4, Polio RdRp inh 99.0, Mtb MenB inh 6.3 and AID504770 0.6.
O=C(CCN1C(=O)NC2(CCCC2)C1=O)Nc1nc2ccccc2[nH]1 was read as Mtb MbtI inh 12.4, Polio RdRp inh 101.0, Mtb MenB inh -10.6 and AID504770 0.25.
Screening Cc1cccc(N2CCCn3c2nc2c3c(=O)n(C)c(=O)n2C)c1 returned Mtb MbtI inh -10.9, Polio RdRp inh 102.0, Mtb MenB inh 0.8 and AID504770 -2.45.
For COc1ccc(-c2cc(-c3ccccc3)c(C#N)c(SCC(O)CS(=O)(=O)Cc3ccccc3)n2)cc1 (stereo not drawn) the results were Polio RdRp inh 108.0.
`CN(C)S(=O)(=O)c1ccc(S(=O)(=O)N2CCC(c3nc4ccccc4s3)CC2)cc1` gave Mtb MbtI inh 2.0, Polio RdRp inh 102.0, Mtb MenB inh 28.9* and AID504770 -0.75.
CCN(CC)CCNC(=O)c1ccc2c(=O)n3nc(Nc4ccccc4OC)sc3nc2c1 was read as Polio RdRp inh 65.0*.
`CCCCS(=O)(=O)CC(O)CSc1nc(-c2ccc(C)cc2)cc(-c2ccccc2)c1C#N` (stereo not drawn) gave Polio RdRp inh 81.0*.
For CC(C)C(C(C#N)C#N)C1C(=O)NC(=S)NC1=O (stereo not drawn) the results were Mtb MbtI inh 1.6, Polio RdRp inh 102.0, Mtb MenB inh -32.5 and AID504770 -0.55.
`CN(C)S(=O)(=O)c1cccc(C(=O)N=C=S)c1` gave Mtb MbtI inh 95.5*, Polio RdRp inh 70.0*, Mtb MenB inh -67.1 and AID504770 -0.25.
`S=C(NNc1ccc(Cl)nn1)NC1CC2CCC1C2` (stereo not drawn) gave Mtb MbtI inh 22.2, Polio RdRp inh 100.0, Mtb MenB inh -35.5 and AID504770 1.85.
Cc1nnc2sc(-c3ccc(N)cc3)nn12 was read as Mtb MbtI inh 17.4, Polio RdRp inh 102.0, Mtb MenB inh -14.4 and AID504770 -0.85.
Screening COc1cccc2c(CCN)c[nH]c12 returned Polio RdRp inh 89.0*, Mtb MenB inh 5.8 and AID504770 0.35.
Screening CCCSc1nc(-c2ccc(OC)cc2)cc(-c2ccccc2OC)c1C#N returned Polio RdRp inh 88.0*.
`CSc1nc2ccc(N=Cc3ccc(Sc4nnnn4-c4ccccc4)o3)cc2s1` gave Polio RdRp inh 119.0, Mtb MenB inh -6.0 and AID504770 -0.6.
For Cn1c(C2CC2)n[nH]c1=S the results were Mtb MbtI inh 17.4, Polio RdRp inh 108.0, Mtb MenB inh -51.8 and AID504770 2.
c1ccc(CN2CCN(Cc3ccccc3)CC2)cc1 was read as AID504770 2.55.
`CC(=O)n1c(=S)[nH]c2ccccc21` gave Mtb MbtI inh 101.3*, Polio RdRp inh 99.0, Mtb MenB inh 8.9 and AID504770 0.1.
CC(C)Cc1ccc(S(=O)(=O)Nc2noc3ccccc23)cc1 was read as Mtb MbtI inh 10.2, Polio RdRp inh 102.0, Mtb MenB inh -5.9 and AID504770 0.85.
`Cc1[nH]c(=S)sc1CC(=O)NC1CCCCC1C` (stereo not drawn) gave Mtb MbtI inh 83.7*, Polio RdRp inh 98.0, Mtb MenB inh -2.2 and AID504770 1.7.
Oc1c(/C=N/n2cnnc2)sc2ccccc12 was read as Mtb MbtI inh 70.7*, Polio RdRp inh 100.0, Mtb MenB inh inactive and AID504770 -0.15.
Cc1conc1NC(c1cccs1)c1ccc2cccnc2c1O (stereo not drawn) was read as Mtb MbtI inh 96.7*, Polio RdRp inh 118.0, Mtb MenB inh -73.5 and AID504770 1.05.
`Cc1noc(C)c1-n1sc(=O)n(CC2CC2)c1=O` gave Mtb MbtI inh 99.4*, Polio RdRp inh 93.0, Mtb MenB inh 15.5 and AID504770 -0.8.
COC(=O)CC1SC(=O)NC1=Nc1ccc(C)cc1 (stereo not drawn) was read as AID504770 0.55.
`N#Cc1c(NCSCc2ccccc2)sc2c1CCCCC2` gave Polio RdRp inh 69.0*, Mtb MenB inh -11.9 and AID504770 -0.15.
CN(C)CCCn1c(=N)n(CC(O)C(C)(C)C)c2ccccc21 (stereo not drawn) was read as Mtb MbtI inh -13.4, Polio RdRp inh 99.0, Mtb MenB inh -18.0 and AID504770 -0.4.
For CCCCn1c(=N)n(CC(=O)OC)c2ccccc21 the results were Mtb MbtI inh -4.6, Polio RdRp inh 101.0, Mtb MenB inh 2.8 and AID504770 -1.15.
N#CC(C#N)=NNc1ccccc1C(N)=O was read as Mtb MbtI inh 26.0, Polio RdRp inh 101.0, Mtb MenB inh -446.8 and AID504770 -3.65*.
Screening CC(=O)OC(OC(C)=O)C12C=CC(O1)C1C(=O)N(c3ccccc3-c3ccccc3)C(=O)C12 (stereo not drawn) returned Mtb MbtI inh 90.3*, Polio RdRp inh 98.0, Mtb MenB inh -10.2 and AID504770 -0.1.
N#CC(C(=O)COc1ccccc1)c1ccccc1 (stereo not drawn) was read as Mtb MbtI inh 54.0*, Polio RdRp inh 102.0, Mtb MenB inh -9.6 and AID504770 -1.4.
Screening CC1(C)Cc2c(c(N3CCNCC3)[nH]c(=S)c2C#N)CO1 returned Mtb MbtI inh 94.5*, Polio RdRp inh 102.0, Mtb MenB inh -9.2 and AID504770 -1.6.
`NC(=S)Cc1ccc(CC(N)=S)o1` gave Mtb MbtI inh 82.1*, Polio RdRp inh 95.0, Mtb MenB inh -22.9 and AID504770 0.15.
For C=CCn1c(-c2ccncc2)n[nH]c1=S the results were Mtb MbtI inh 69.6*, Polio RdRp inh 100.0, Mtb MenB inh 8.3 and AID504770 -0.9.
CC(C)C(NC(N)=O)C(=O)Nc1cccc2ncccc12 (stereo not drawn) was read as Mtb MbtI inh 2.0, Polio RdRp inh 103.0, Mtb MenB inh -29.4 and AID504770 -0.45.
Screening COc1nc(C)cc(C)c1C(=O)O returned AID504770 -0.15.
Screening Cc1cc(-c2nc3n(n2)Cc2ccccc2-3)c(C)n1-c1ccccc1 returned Mtb MbtI inh -33.0, Polio RdRp inh 100.0, Mtb MenB inh -4.1 and AID504770 1.9.

Bioassay records: PubChem, ICCB-Longwood Screening Facility, Harvard Medical School
